Experimental data reported in PMC5540273 (PLoS ONE, 2017).

Experiments:
Conditions in all cases: concentration: 1 μM,replicates: in singlicate; n = 1
TNNI3K = test system: TNNI3K
TRKA = test system: T1, TRKA
T1 construct: gene NTRK1

TRKB = test system: TRKB
TRKC = test system: T2, TRKC
T2 construct: gene NTRK3

TRPM6 = test system: TRPM6
TSSK1B = test system: TSSK1B
TSSK3 = test system: TSSK3
TTK = test system: TTK
TXK = test system: TXK
[1] = test system: TYK2(JH1domain-catalytic)
[2] = test system: TYK2(JH2domain-pseudokinase)
TYRO3 = test system: TYRO3
ULK1 = test system: ULK1
ULK2 = test system: ULK2
ULK3 = test system: ULK3
VEGFR2 = test system: T3, VEGFR2
T3 construct: gene KDR

VPS34 = test system: T4, VPS34
T4 construct: gene PIK3C3

VRK2 = test system: VRK2
WEE1 = test system: WEE1
WEE2 = test system: WEE2
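Further: KINOMEscan kinase panel screen.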

| Compound | %Inh (TNNI3K) [%] | %Inh (TRKA) [%] | %Inh (TRKB) [%] | %Inh (TRKC) [%] | %Inh (TRPM6) [%] | %Inh (TSSK1B) [%] | %Inh (TSSK3) [%] | %Inh (TTK) [%] | %Inh (TXK) [%] | %Inh [1] [%] | %Inh [2] [%] | %Inh (TYRO3) [%] | %Inh (ULK1) [%] | %Inh (ULK2) [%] | %Inh (ULK3) [%] | %Inh (VEGFR2) [%] | %Inh (VPS34) [%] | %Inh (VRK2) [%] | %Inh (WEE1) [%] | %Inh (WEE2) [%] |
| --- | --- | --- | --- | --- | --- | --- | --- | --- | --- | --- | --- | --- | --- | --- | --- | --- | --- | --- | --- | --- |
| C[C@@H](Oc1cc(-n2cnc3cc(-c4ccncc4)ccc32)sc1C(N)=O)c1ccccc1Cl [GSK479719] | 29 | 66 | 52 | 50 | 0 | 34 | 13 | 2 | 0 | 25 | 46 | 15 | 32 | 3 | 18 | 40 | 32 | 0 | 1 | 0 |
| Cc1ccn2nc(-c3ccc(F)cc3)c(-c3ccncc3)c2c1.Cl [GW457859] | 0 | 6 | 39 | 24 | 14 | 0 | 0 | 0 | 20 | 26 | 25 | 0 | 0 | 0 | 0 | 19 | 51 | 0 | 7 | 0 |
| C[C@@H]1CNc2c(sc3ccc4nc(-c5ccncc5)ccc4c23)C(=O)N1 | 0 | 0 | 0 | 0 | 0 | 33 | 2 | 16 | 0 | 46 | 59 | 0 | 26 | 27 | 0 | 13 | 0 | 0 | 0 | 0 |
| COC(=O)c1cccc(NC(=O)NC2CCN(c3ccnc(NCc4ccc(F)cc4)n3)CC2)c1 [GSK1379860] | 0 | 0 | 12 | 24 | 0 | 0 | 11 | 0 | 7 | 13 | 5 | 17 | 20 | 0 | 15 | 8 | 17 | 7 | 8 | 8 |
| CC(=O)Nc1nc2cnc(Nc3cc(NC(=O)c4cccc(CC(C)(C)C#N)c4)ccc3C)nc2s1 | 57 | 0 | 0 | 7 | 2 | 19 | 1 | 12 | 1 | 0 | 28 | 0 | 30 | 0 | 11 | 63 | 11 | 0 | 0 | 15 |
| Nc1nccc(-c2ccc3c(N)n[nH]c3c2)n1 [GSK1034945] | 13 | 0 | 0 | 0 | 26 | 0 | 27 | 0 | 0 | 34 | 52 | 0 | 41 | 13 | 4 | 0 | 0 | 0 | 35 | 0 |
| CS(=O)(=O)c1cccc(CNc2nc(Nc3ccc4c(c3)[C@@H]3C[C@@H]4CNC3=O)ncc2C(F)(F)F)c1 | 0 | 99.2 | 96.8 | 90.4 | 0 | 0 | 6 | 99.8 | 28 | 94.7 | 0 | 0 | 89 | 77 | 99.9 | 98.1 | 0 | 37 | 2 | 30 |
| COc1cc2ncn(-c3cc(OCC4CCCCC4)c(C(N)=O)s3)c2cc1OC [GSK204559] | 5 | 31 | 0 | 0 | 13 | 0 | 3 | 30 | 0 | 12 | 15 | 0 | 9 | 0 | 25 | 4 | 20 | 0 | 0 | 25 |
| C[C@@H]1CNc2c(sc3ccc4nc(-c5ccc(O)cc5)ccc4c23)C(=O)N1 | 1 | 7 | 0 | 0 | 0 | 0 | 4 | 9 | 7 | 74 | 23 | 0 | 38 | 63 | 24 | 11 | 9 | 17 | 17 | 0 |
| C[C@@H](Oc1cc(-n2cnc3ccc(-c4ccncc4)cc32)sc1C(N)=O)c1ccccc1Cl [GSK483724] | 6 | 57 | 7 | 18 | 34 | 29 | 17 | 34 | 11 | 18 | 42 | 0 | 6 | 0 | 7 | 8 | 96.4 | 0 | 46 | 1 |
| OCCn1cc(-c2cnc3nnn(Cc4ccc5ncccc5c4)c3n2)cn1 | 0 | 0 | 0 | 0 | 0 | 0 | 0 | 0 | 0 | 0 | 0 | 0 | 0 | 0 | 0 | 0 | 17 | 0 | 0 | 0 |
| CCN1CCN(CCCC(=O)Nc2n[nH]c3nc(-c4ccc(O)cc4)c(Br)cc23)CC1 [SB-731579] | 0 | 38 | 2 | 0 | 0 | 0 | 0 | 0 | 0 | 52 | 0 | 0 | 0 | 0 | 6 | 0 | 0 | 69 | 0 | 29 |
| FC(F)(F)c1cc(Br)cc(Nc2nccc(-c3cnn4ncccc34)n2)c1 [GW810578] | 66 | 48 | 0 | 1 | 0 | 5 | 5 | 41 | 7 | 0 | 89 | 0 | 21 | 20 | 12 | 40 | 64 | 4 | 5 | 70 |
| CCCC(=O)Nc1n[nH]c2ncccc12 [SB-601436] | 0 | 0 | 6 | 28 | 2 | 0 | 0 | 0 | 0 | 0 | 0 | 0 | 0 | 18 | 0 | 0 | 0 | 0 | 0 | 0 |
| Cn1cc(-c2cccc3c(N)c(C(N)=O)nnc23)cn1 | 5 | 24 | 0 | 0 | 35 | 0 | 0 | 1 | 0 | 19 | 80 | 0 | 23 | 14 | 21 | 13 | 46 | 1 | 3 | 18 |
| O=C(NCC1CC1)c1ccc(-c2cc(C(=O)NC3CC3)ccc2F)cc1 [GW810445] | 0 | 14 | 0 | 0 | 0 | 0 | 0 | 12 | 0 | 19 | 2 | 0 | 1 | 0 | 3 | 0 | 16 | 19 | 0 | 0 |
| O=C1NCCc2[nH]c(-c3ccncc3)cc21 | 0 | 10 | 19 | 14 | 0 | 0 | 0 | 1 | 2 | 80 | 41 | 0 | 25 | 32 | 18 | 25 | 25 | 19 | 13 | 0 |
| O=C(Nc1cccc(Oc2ccc3nccn3n2)c1)Nc1cccc(C(F)(F)F)c1 | 66 | 76 | 35 | 55 | 0 | 13 | 0 | 0 | 22 | 9 | 1 | 0 | 0 | 0 | 3 | – | 14 | 0 | 0 | 9 |
| COC(=O)Nc1nc2cc(Oc3ccc(NC(=O)Nc4cc(C(F)(F)F)ccc4Cl)cc3)ccc2[nH]1.Cl [GW697465] | 88 | 100 | 99.7 | 99.8 | 0 | 0 | 10 | 1 | 0 | 14 | 30 | 3 | 17 | 0 | 10 | 64 | 35 | 4 | 8 | 11 |
| CS(=O)(=O)Nc1ccc(-c2ccnc3[nH]ccc23)cc1 [GSK993273] | 7 | 91 | 48 | 39 | 27 | 17 | 26 | 60 | 0 | 99.6 | 24 | 0 | 64 | 10 | 95.4 | 48 | 31 | 0 | 5 | 0 |
| Cc1cccc(-c2nc(Nc3ccncc3)c3sccc3n2)n1 [GW869641] | 7 | 6 | 6 | 5 | 38 | 0 | 24 | 27 | 0 | 20 | 75 | 0 | 43 | 29 | 45 | 35 | 32 | 39 | 20 | 11 |
